Source: PubChem BioAssay (several laboratories)
This excerpt belongs to a sample that is enriched for hits.
PostGolgi yeast = growth inhibition of a yeast mutant, post-Golgi transport screen; inhibition, % at 10 µM; post-Golgi transport phenotypic cell assay; actives 0.9% (n = 98,000);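 also: yeast cells grown in 1536-well plates; yeast grown about 18 h at 30C before absorbance read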
GALR2 antag = blocks the human galanin receptor 2; inhibition, % at 4 µM; actives 0.39% (n = 140,000); GALR2-expressing cells, antagonist mode; O43603; in the data active = inhibition above about 27%;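 also: cells stimulated with galanin 1-16 at roughly its EC80; 0% = agonist challenge control and 100% = basal control without agonist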
Target sequence (O43603 whole entry, looked up): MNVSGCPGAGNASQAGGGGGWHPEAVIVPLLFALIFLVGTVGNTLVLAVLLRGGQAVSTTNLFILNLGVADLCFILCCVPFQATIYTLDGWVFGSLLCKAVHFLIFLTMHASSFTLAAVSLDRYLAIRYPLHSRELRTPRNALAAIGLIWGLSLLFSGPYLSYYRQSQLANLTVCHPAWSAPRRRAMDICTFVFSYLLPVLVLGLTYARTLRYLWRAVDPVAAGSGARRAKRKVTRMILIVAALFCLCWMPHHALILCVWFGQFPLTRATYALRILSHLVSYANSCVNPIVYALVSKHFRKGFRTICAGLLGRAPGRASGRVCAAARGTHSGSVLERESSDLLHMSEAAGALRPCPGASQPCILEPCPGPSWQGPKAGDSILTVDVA
S1P2 ag = S1P2 (human) receptor agonism | S1P2-expressing cell line, agonist reporter read-out | activation, % at 4.5 µM | actives 0.46% (n = 97,000) | AID 729; in the data active = activation above about 16%;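 also: 0% = vehicle low control and 100% = maximal reference agonist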
PostGolgi ctrl = growth of the yeast control strain, post-Golgi counter-screen; efflux-deficient yeast background strain, growth absorbance A615, 16 h; inhibition, % at 10 µM; actives 5% (n = 98,000); AID 738
GALR2 ag = agonists of human galanin receptor 2 (GALR2) | AID 803 | activation, % (test concentration not listed) | GALR2-expressing cells, agonist activation read-out | actives 0.48% (n = 140,000); in the data active = activation above about 5%, passing the limit was not always enough;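 also: 0% = vehicle buffer wells and 100% = reference agonist at full effect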
S1P2 blocker = antagonists of human S1P2 receptor. O95136. cell-based S1P2 antagonist assay, inhibition at 5 uM. inhibition, % at 5 µM. actives 0.21% (n = 97,000); in the data active = inhibition above about 45%;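 also: CRE beta-lactamase reporter cells expressing human S1P2 stimulated with S1P; 0% = agonist at EC80 alone and 100% = agonist plus reference antagonist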
Starred values were filed as active, the others as inactive; / = not tested or not shown. Rule as the data show it, unless noted: active = inhibition above about 30%; inactive = the rest.

SMILES	PostGolgi yeast	GALR2 antag	S1P2 ag	PostGolgi ctrl	GALR2 ag	S1P2 blocker
COc1ccccc1N1CCN(C(=O)c2ccc(C(C)(C)C)cc2)CC1	-2	13	-7	36*	-2	12
C=C(Cl)COc1ccc2c(CCCC)cc(=O)oc2c1	-1	3	-2	31*	0	-17
CCCn1nnc(NC(=O)C(c2ccccc2)c2ccccc2)n1	34*	-3	-4	8	-1	-2
COc1ccc(-c2nc(-c3cccs3)c(-c3cccs3)[nH]2)cc1O	-1	17	-10	31*	-2	-7
N#Cc1nc(COc2cccc(Cl)c2)oc1NCc1ccco1	25	-12	-3	33*	-1	12
CN(C)C=Nc1ncc2c3ccccc3n(CCN(C)C)c2c1C#N	-10	-6	-2	25	-1	7
COc1ccc(-c2cc(-c3cc(OC)ccc3O)[nH]n2)cc1	-2	12	-5	28	-3	-15
COc1ccc(OC)c(S(=O)(=O)N2CCN(C)CC2)c1	-6	10	/	-1	-1	/
O=S(=O)(N1CCCCC1)n1c(Cc2ccccc2)nc2ccccc21	7	6	-7	37*	1	4
CCO/N=C(\C)c1c(O)c(CC)c(-c2ccccc2)n(-c2ccccc2)c1=O	/	-8	0	/	-2	-11
CC(=O)c1nn(-c2cccc(Br)c2)cc1C(=O)c1ccccc1	14	-13	-2	16	0	2
COC(=O)c1sc2cc(C(F)(F)F)cnc2c1-c1ccccc1	8	0	-2	45*	-2	-17
COc1ccc(CN2C(=O)/C(=C/c3ccncc3)SC2=S)cc1	/	0	/	/	0	/
O=C(c1noc2c1CCc1ccccc1-2)N1CCOCC1	13	-3	-3	0	-2	-25
Nc1nc2ccc(Oc3ccccc3)cc2s1	10	-5	-4	32*	-1	16
CCc1nc(SCc2nc3ccccc3[nH]2)c2oc3ccccc3c2n1	1	-4	36*	69*	0	-33
COc1cc2c(C#N)c(N3CCN(c4ccccc4OC)CC3)nc(N)c2c(N)n1	17	1	/	36*	2	/
Cc1cccc(-n2c(SCc3ccc(C#N)cc3)nnc2-c2c[nH]c3ccccc23)c1	/	1	/	/	2	/
COc1ccc(C2=NOC(C(=O)Nc3ccc(C)cc3)C2)cc1OC (configuration not stated)	7	-6	-4	2	0	3
COc1ccc(-c2cc3nc(C)cc(NCCO)n3n2)cc1	-6	11	-8	7	1	8
O=C(NC1(C(=O)NC2CCCCC2)CCCCC1)c1ccccn1	-7	-3	-4	32*	-2	-5
Cc1cccc(N2CCN(c3cc(C)nc4nnnn34)CC2C)c1 (configuration not stated)	6	7	/	9	5.4*	/
CN1CC(c2ccc(C#N)cc2)C2(COc3ccccc3C2=O)C12C(=O)Nc1ccccc12 (configuration not stated)	9	6	-6	31*	-2	4
Cn1c(C(=O)N2CCN(C3CCCCC3)CC2)cc2c(=O)n(C)c3ccccc3c21	-10	-2	-1	6	-4	-11
CCCC(c1nnnn1Cc1cccs1)N1CCN(c2nc3ccccc3s2)CC1 (configuration not stated)	47*	6	-9	19	0	13
SMILES	PostGolgi yeast	GALR2 antag	S1P2 ag	PostGolgi ctrl	GALR2 ag	S1P2 blocker
CC(C)CN1C(=O)c2ccc(NC(=O)c3ccccc3F)cc2C1=O	-9	-3	0	33*	-1	-32
Cc1ccccc1-c1cc(C(=O)Nc2sc(C)c(C)c2C(N)=O)c2ccccc2n1	13	12	17*	39*	0	-41
CC(C)C(NC(=O)CN1C(=O)c2ccccc2S1(=O)=O)C(C)C	-2	3	-5	31*	-2	-4
CCc1c(C)nc2cc(-c3ccc(OC)c(OC)c3)nn2c1N1CCCC1	-4	2	14	32*	-3	-14
COC(=O)c1cc(-c2ccccc2)sc1NC(=O)CN1C(=O)c2ccccc2C1=O	1	1	-4	10	0	0
O=C(Cn1ncc2c(=O)oc3ccccc3c21)N1CCc2ccccc2C1	-1	-6	/	-16	-1	/
CC(C)(C)CC(=O)NCCCCCCNC(=O)CC(C)(C)C	/	17	/	/	1	/
C=CCNc1ncnc2c1[nH]c1ccccc12	13	24	-2	-5	-2	-5
CCCCC(c1nnnn1CC1CCCO1)N1CCN(c2cc(Cl)ccc2C)CC1 (configuration not stated)	1	-7	0	31*	0	0
OC1(c2cccc(C(F)(F)F)c2)CCN(c2ncnc3c2[nH]c2ccc(F)cc23)CC1	4	11	-16	33*	0	49*
COc1cc(CNc2ccc(CNc3ncn[nH]3)cc2)ccc1OCc1ccccc1	/	-7	/	/	0	/
Cc1[nH]c2ccccc2c1C1(O)C(=O)N(C(C)C)c2ccccc21 (configuration not stated)	-14	4	-5	28	-2	-14
CN(C)S(=O)(=O)N1CCN(CC(O)COc2ccc3cc(Br)ccc3c2)CC1 (configuration not stated)	7	15	-9	41*	-4	27
CCCCn1c(=NC(=O)c2ccco2)c(C(=O)OCC)cc2c(=O)n3ccccc3nc21	4	-11	6	6	7	-9
O=C(CCC(=O)N1CCN(S(=O)(=O)c2ccc(Cl)cc2)CC1)Nc1cccc(Br)c1	/	-5	/	/	-2	/
O=C(NC(=S)N1CCCCC1)C12CC3CC(CC(C3)C1)C2	21	-4	-3	33*	-1	-5
O=C(N/N=C/c1ccc(OC(=O)c2ccccc2)cc1)c1ccc(CN2CCOCC2)cc1	80*	-7	-5	11	-1	14
Fc1ccc(C2C3=C(Nc4ncnn42)c2ccccc2OC3c2ccncc2)cc1 (configuration not stated)	-8	-18	2	8	0	-4
COC(=O)C1=CN(CCCN2CCCC2=O)C=C(C(=O)OC)C1c1cccs1	4	2	-1	5	4	8
CC(OCCN1CCCC1)(c1ccc(F)cc1)c1ccc(F)cc1	/	3	/	/	0	/
CCOc1ccc(Cl)cc1S(=O)(=O)N1CCN(c2ccc(F)cc2)CC1	0	-10	-3	33*	-2	-10
COc1ccccc1-c1cc(C(=O)N2CCc3ccccc3C2)c2ccccc2n1	1	4	-8	52*	-1	4
CCCc1cc(=O)oc2cc(C)cc(O)c12	-10	7	-8	19	-1	-7
CN=C(Nc1ccc2c(c1)OCO2)SC1CC(=O)N(c2ccccc2)C1=O (configuration not stated)	-7	6	-6	2	0	-18
O=C(CSc1nnc(-c2cccs2)o1)Nc1cccc(S(=O)(=O)N2CCCCC2)c1	/	-6	/	/	0	/
Cc1noc(C)c1COC(=O)[C@H](C)NS(=O)(=O)c1ccc(Cl)c(Cl)c1	1	-8	-3	-2	14*	-14
CCCCC1(CC(=O)OC)C(=O)N(c2ccccc2)N(c2ccccc2)C1=O	/	2	/	/	-1	/
